S2 tox: Viability Counterscreen for Primary qHTS for Inhibitors of ATXN expression. S2 cells (HEK-293 line with an ATXN2-luciferase reporter) viability, CellTiter-Fluor protease fluorescence, 24 h. Potency, µM (doses to about 56.7 µM), usual class: cytotoxic. 400,000 tested, 0.49% active; also: nearly all actives have a fitted effect of over 40% in size
USP1-UAF1 inh: Inhibitors of USP1/UAF1: Primary Screen | recombinant USP1/UAF1, Ub-Rhodamine cleavage fluorescence | 390,000 tested, 0.23% active | Potency, µM (doses to about 57.1 µM), most hits filed as inhibitors | AID 743255, 2014 | Ubiquitin carboxyl-terminal hydrolase 1 (Homo sapiens), O94782; also: nearly all actives have a fitted effect of over 60% in size
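High-throughput fluorogenic screen: 1nM USP1/UAF1 complex, Ub-Rho substrate 150nM final, 50mM HEPES pH 7.8 with 0.5mM EDTA, 0.1 mg/ml BSA, 1mM TCEP and 0.01% Tween-20.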
ATXN2 expr inh: Primary qHTS for Inhibitors of ATXN expression. HEK-293 ATXN2-luciferase reporter, luminescence, 24 h. Potency, µM (titrated, usually from 57 µM), hits mostly inhibitors. 360,000 tested, 0.72% active. AID 1745845, 2022; also: nearly all actives have a fitted effect of over 55% in size
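qHTS (up to 57 uM final) was run with 24 h compound exposure of reporter cells at 37 °C. Each well was multiplexed: SteadyGlo luminescence measured ATXN2-luciferase expression after a fluorogenic Gly-Phe-AFC viability readout (25 uM final).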
USP2a inh: qHTS Assay for Inhibitors of Ubiquitin-specific Protease USP2a Using CHOP2 as the Reporter; USP2 core, Ub-CHOP2 coupled fluorogenic reporter, 485/531; 330,000 tested, 0.01% active; Ubiquitin carboxyl-terminal hydrolase 2 (Homo sapiens), O75604; Potency, µM (titrated, usually from 38.3 µM), hits mostly inhibitors
Target sequence (O75604 whole entry, looked up): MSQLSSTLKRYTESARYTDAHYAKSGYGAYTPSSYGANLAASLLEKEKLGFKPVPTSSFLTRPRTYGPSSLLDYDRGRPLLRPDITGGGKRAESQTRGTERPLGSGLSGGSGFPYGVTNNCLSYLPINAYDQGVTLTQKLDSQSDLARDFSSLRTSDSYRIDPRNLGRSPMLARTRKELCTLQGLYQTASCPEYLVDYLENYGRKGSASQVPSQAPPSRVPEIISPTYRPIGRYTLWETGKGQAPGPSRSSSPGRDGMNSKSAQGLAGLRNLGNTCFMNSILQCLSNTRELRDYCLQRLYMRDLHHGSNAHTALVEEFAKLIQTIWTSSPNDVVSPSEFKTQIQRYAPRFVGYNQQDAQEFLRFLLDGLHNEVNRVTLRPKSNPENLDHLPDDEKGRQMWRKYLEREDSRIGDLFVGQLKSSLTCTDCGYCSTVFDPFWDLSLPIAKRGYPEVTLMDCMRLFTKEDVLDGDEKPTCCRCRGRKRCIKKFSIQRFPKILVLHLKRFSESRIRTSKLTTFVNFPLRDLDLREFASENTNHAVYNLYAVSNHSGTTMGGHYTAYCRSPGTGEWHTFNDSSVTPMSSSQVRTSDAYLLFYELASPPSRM
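Cell-free coupled assay: 10nM USP2 core preincubated 30min RT with compound in Tris-HCl pH 8.0/CaCl2/CHAPS buffer, then 25nM Ub-CHOP2 and 25nM reporter substrate; fluorescence (Ex 485/Em 531) read after 60min RT, normalized to NEM inhibition, concentration-response curves fitted.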
IL1B secr inh: qHTS for Inhibitors of Inflammasome Signaling: IL-1-beta AlphaLISA Primary Screen. activity change, % at 57.5 µM. 360,000 tested, 4.7% active. AID 743279, 2014. THP-1 LPS/ATP IL-1B secretion, AlphaLISA, 16 h; active compounds read low; in the data active = activity change below about -50%; inconclusive = mostly about -30% to -49%
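Secreted IL-1B measured by AlphaLISA bead assay after 16 h compound exposure of THP-1 cells; compounds (final up to 57.5 uM) added 1 h before LPS (250 ng/mL) and ATP (1.25 mM) stimulation; lower signal means less secretion.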
Large screens that a line does not name were inactive. In the library only some 4.8% were active in any assay of this set; here they are far more common. Unless noted, calls follow the shape of the dose curve; as a rule, active = well fitted curve in the direction sought with a large enough effect; inconclusive = small, poorly fitted or top-dose-only effect, or another doubt; inactive = no such curve, though single readings can be large; an effect the other way counts as inactive or inconclusive.

CCCCN(CC)CCCNC(=O)c1cc2cc3ccc(OC)cc3nc2o1	IL1B secr inh -50.4
CCOc1ccc(OCCSc2nc3ccccc3[nH]2)cc1	IL1B secr inh inconclusive
COc1cc(OC)cc(OC(=O)C2CCN(C(=O)c3ccc(F)cc3)CC2)c1	none
CC[C@]12c3[nH]c4ccc(OC)cc4c3CCN1C(=O)C(CC(=O)NCc1cccc(C(F)(F)F)c1)C[C@@H]2C(=O)N1CCN(C(=O)c2ccco2)CC1 (some centres undefined)	IL1B secr inh inconclusive
N#Cc1cccnc1N1CCN(C(=O)c2cccc3c2C(=O)c2ccc(-c4ccc(Cl)c(C(F)(F)F)c4)cc2S3(=O)=O)CC1	none
CCC(=O)c1ccc(OCc2ccc(C(=O)c3ccccc3)cc2)cc1	IL1B secr inh -136 (no result: ATXN2 expr inh)
CC1CCN(S(=O)(=O)c2ccc3c(c2)CCN3C(=O)Nc2ccc(Br)cc2F)CC1	none (no result: S2 tox, ATXN2 expr inh, USP2a inh, IL1B secr inh)
CCOC(=O)c1cc2c(=Cc3ccc(N(C)C)cc3)c3ccccc3n2[n+]1C	USP1-UAF1 inh 16µM, ATXN2 expr inh inconclusive, IL1B secr inh -101 (no result: S2 tox, USP2a inh)
O=C(Nc1cccc(C(F)(F)F)c1)c1cccnc1N1CCN(c2ccccc2)CC1	USP1-UAF1 inh inconclusive, IL1B secr inh -77
CCOC(=O)c1c2c3c(c(Cl)ccc3[nH]c1=O)C(=O)c1ccccc1-2	S2 tox inconclusive, IL1B secr inh -84.5
COC(=O)c1ccccc1C(=O)N1CCOc2ccc(CN3CCN(c4ccccn4)CC3)cc2C1	none (no result: USP1-UAF1 inh, ATXN2 expr inh, USP2a inh, IL1B secr inh)
Cc1cccc(OCC(=O)Nc2cc(S(=O)(=O)N3CCCCC3)ccc2N2CCN(C)CC2)c1	S2 tox inconclusive (no result: ATXN2 expr inh)
Cc1cc(C)n(-c2nc3ccccc3c(=O)n2OCC#N)n1	S2 tox inconclusive, ATXN2 expr inh inconclusive, IL1B secr inh -96
Cc1ccc(Cn2c(=N)c(C(=O)NCC3CCCO3)cc3c(=O)n4cccc(C)c4nc32)cc1 (centres undefined)	IL1B secr inh -55 (no result: S2 tox)
CC(=O)Nc1ccc(OCC(=O)N2CCC(Cc3ccccc3)CC2)cc1	IL1B secr inh -53
CCC1CN(CC(=O)N(C)Cc2nc3ccccc3[nH]2)Cc2cc(OC)ccc2O1 (centres undefined)	none (no result: USP1-UAF1 inh, ATXN2 expr inh, USP2a inh, IL1B secr inh)
CCC/C=C/c1ccc(CN2C(CC(C)C)C(=O)N(Cc3cn(Cc4ccco4)nn3)CCS2(=O)=O)cc1 (centres undefined)	S2 tox inconclusive, ATXN2 expr inh inconclusive, IL1B secr inh -62.4 (no result: USP2a inh)
O=C1NC(=O)C(Cc2ccccc2)(C2CCN(Cc3cccn3-c3cccnc3)CC2)N1 (centres undefined)	none (no result: USP1-UAF1 inh, ATXN2 expr inh, USP2a inh, IL1B secr inh)
COc1ccc2ccccc2c1CN1CCN(C(=O)c2ccccc2)CC1	IL1B secr inh inconclusive
COc1ccc2[nH]c(=O)c3c(c2c1)OC(C)(C)C=C3	IL1B secr inh -106
CCN(CC)C(=O)[C@H]1C[C@H](CC(=O)NCc2ccco2)C(=O)N2CCc3c([nH]c4cc(-c5ccco5)ccc34)[C@]12C	USP1-UAF1 inh inconclusive
COc1cc(F)ccc1-c1cc(C(=O)Nc2cc(OC)c(OC)c(OC)c2)[nH]n1	IL1B secr inh inconclusive (no result: USP1-UAF1 inh, USP2a inh)
Oc1ccc(N2CCN(c3ccnc4cc(Cl)ccc34)CC2)cc1	ATXN2 expr inh inconclusive
Cc1ccc2nc(NC(=O)CSc3nc4c(c(=O)n3C)SC(C)C4)sc2c1 (centres undefined)	ATXN2 expr inh inconclusive, IL1B secr inh -56
Cc1cc2c(=Cc3ccc(N(C)C)cc3)c3ccccc3n2[n+]1C	S2 tox inconclusive, USP1-UAF1 inh inconclusive, ATXN2 expr inh 10µM (no result: USP2a inh)
COCCSc1ccccc1C(=O)NCc1cccnc1	IL1B secr inh -75.9
O=C(NCc1cccnc1)c1cnn(-c2nccc(-c3cccs3)n2)c1C1CC1	none (no result: USP1-UAF1 inh, ATXN2 expr inh, USP2a inh, IL1B secr inh)
Cn1nnnc1Sc1ncnc2scc(-c3ccc(Cl)cc3)c12	S2 tox 11µM, ATXN2 expr inh 14µM (no result: USP1-UAF1 inh, IL1B secr inh)
COc1ccc2oc(C(=O)NCCN3CCOCC3)c(C)c2c1OC	none
COC(=O)c1ccc(OCC(O)CNC2CCCC2)cc1 (centres undefined)	none
CC(C)C[C@H]1CN([C@@H](Cc2ccccc2)CN2CCC[C@@H]2CN2C(=O)C(=O)NC[C@@H]2Cc2ccc(O)cc2)C(=O)C(=O)N1CC1CCCCC1	none (no result: USP1-UAF1 inh, USP2a inh)
C[C@@H]1CN([C@H](C)CO)C(=O)c2cc(NS(=O)(=O)c3ccc(F)cc3)ccc2O[C@@H]1CN(C)Cc1ccc(Cl)c(Cl)c1	S2 tox inconclusive, USP1-UAF1 inh inconclusive, ATXN2 expr inh inconclusive, IL1B secr inh -71.9
N#CC1=C(N)Oc2cc(Nc3ccccc3)ccc2C1c1ccncc1 (centres undefined)	IL1B secr inh -78
N#Cc1ccccc1NC(=O)COc1ccccc1C(=O)Nc1ccccc1	none
CC(=O)NC(CC(=O)N(C)C1CCCCC1)c1ccccc1 (centres undefined)	USP1-UAF1 inh inconclusive
O=C(c1cnn(-c2nccc(-c3ccccc3F)n2)c1C1CC1)N1CCCCC1c1cccnc1 (centres undefined)	none (no result: USP1-UAF1 inh, ATXN2 expr inh, USP2a inh, IL1B secr inh)
COCCNc1nc(NCc2cc(-c3ccc(OC)cc3)no2)c2sccc2n1	S2 tox inconclusive, IL1B secr inh inconclusive (no result: USP1-UAF1 inh, USP2a inh)
COCCCn1cnnc1SC(C)C(=O)Nc1ccc(S(=O)(=O)N2CCOCC2)cc1 (centres undefined)	none
COC(=O)C1OCOC2C(C(=O)OC)OCOC12 (centres undefined)	USP1-UAF1 inh inconclusive (no result: USP2a inh)
CN1CCN(Cc2nc3ccccc3c(=O)n2Cc2nc(-c3ccc4ccccc4c3)cs2)CC1	ATXN2 expr inh inconclusive, IL1B secr inh -95.4 (no result: S2 tox)

Assay outcomes: PubChem BioAssay, National Center for Advancing Translational Sciences (NCATS)
